The record followed here is PubChem BioAssay AID1645860 (Buhrlage Lab, Dana-Farber Cancer Institute and Novartis …, 2021).

Broadly, the inhibition is the relative decrease from the control value, in per cent.

SMILES strings stand for the structures. In all, about 47,000 compounds went through this assay and about 2,500 (5.3%) were called active. Many of the other results were omitted from the sample, so actives are more common in it than they were. Unmarked numbers belong to inactive results. Cut-off read from the data, not from the text of the source: active = inhibition above about 30%; inactive = the rest.

The target of the test is Ubiquitin carboxyl-terminal hydrolase 30 (Homo sapiens) (UniProt Q70CQ3). The test is described as follows: blocks human USP30 ubiquitin-rhodamine cleavage (AID 1645860). The settings on record: purified USP30, Ub-rhodamine cleavage fluorescence; at 25 µM; active compounds read high.
Chain of Ubiquitin carboxyl-terminal hydrolase 30 (Homo sapiens) (Q70CQ3 whole entry, looked up): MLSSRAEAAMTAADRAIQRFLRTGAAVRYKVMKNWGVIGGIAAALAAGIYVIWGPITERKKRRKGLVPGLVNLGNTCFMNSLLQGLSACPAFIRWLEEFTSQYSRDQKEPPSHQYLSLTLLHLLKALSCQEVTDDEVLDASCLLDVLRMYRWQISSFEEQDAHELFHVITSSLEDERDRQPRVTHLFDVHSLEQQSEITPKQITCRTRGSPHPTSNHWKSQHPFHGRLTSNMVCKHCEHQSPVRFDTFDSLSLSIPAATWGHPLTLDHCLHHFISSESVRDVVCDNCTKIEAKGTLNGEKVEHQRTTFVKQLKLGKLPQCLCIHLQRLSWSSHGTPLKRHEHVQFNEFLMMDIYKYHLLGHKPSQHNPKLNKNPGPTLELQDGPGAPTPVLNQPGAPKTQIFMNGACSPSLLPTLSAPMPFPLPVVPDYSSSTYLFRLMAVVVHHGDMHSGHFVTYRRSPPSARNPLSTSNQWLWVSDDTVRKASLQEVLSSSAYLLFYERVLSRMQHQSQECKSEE
Consider `Cc1ccc(N2CCn3c(nc4ccccc43)C2)cc1NS(C)(=O)=O`, for which the inhibition was -304%.
The same measure for `O=C(Nc1ccc(Cl)cc1)C1C2C=CC3(O2)C1C(=O)N(CCc1ccccc1Cl)C3C(=O)NC1CCCCC1` (centres undefined): 29.8%.
As for `COCCSc1ccc(-c2cccnc2)nn1`, the figure is 1.49%; as for `CCc1cnc(N2CC[C@@H]3CN(CCC(C)C)S(=O)(=O)[C@@H]3CC2)nc1`, 27.9%.
As for `CC(C)Cc1nc2sc3c(N(CCO)Cc4ccccc4)ncnc3c2c2c1COC(C)(C)C2`, the figure is 34.9% (active); as for `Cc1c(C(=O)O)[nH]c2ccccc12`, -68.1%.
Regarding `COc1ccc(CNC(=O)c2cccc3cccnc23)cc1`, the inhibition is -9.33%.
As for `CC(C)C(=O)Nc1nc2cc(NS(=O)(=O)c3ccccc3)ccc2s1`, the figure is 36.4% (active); as for `O=C(CC1(O)C(=O)N(Cc2cccc3ccccc23)c2ccccc21)c1cccc2ccccc12` (centres undefined), 2.93%.
The same measure for `Cc1nc2cc(C(=O)NCc3ccccn3)ccc2n1-c1cccc(F)c1`: 0.251%; for `CC1CCN(C(=O)CSc2ccc3nnc(-c4cccc(F)c4)n3n2)CC1`: -0.05%.
The same measure for `Cc1ccc(NC(=O)Cn2c(N3CCCC3)nc(C)cc2=O)cc1`: 18.2%.
Turning to `COc1cccc(O[C@@H]2C[C@@H](NC(=O)C3CCOCC3)[C@H](O)[C@H]2O)c1`, the inhibition is 7.84%.
The same measure for `O=C(NC1CCCCC1)c1ccc2c(=O)nc3c(-c4ccccc4F)n[nH]n3c2c1`: -42.8%; for `Cc1nc2cccnc2nc1C`: -39.7%.
The same measure for `CCc1nnc(NC(=O)C2CCN(C(=O)c3ccc(F)cc3)CC2)s1`: -0.015%; for `c1ccc(-c2nccc(-c3ccc(-n4cncn4)cc3)n2)nc1`: 23.2%.
As for `O=C(NCc1ccc2c(c1)OCO2)c1cc2c(s1)CS(=O)(=O)C2`, the figure is 34.4% (active); as for `COc1ccc(NC(=O)CSc2cn(CC(=O)N3CCCC3)c3ccccc23)cc1`, 18.7%; as for `Cc1ccnc(Nc2nc(-c3ccccc3)c3cc(Cl)ccc3n2)n1`, 82.8% (active).
Regarding `CNC(=O)c1sc2nccnc2c1C1CCN(C(=O)c2cccc(F)c2)CC1`, the inhibition is 13.3%.
As for `COC(=O)c1ccccc1NC(=O)Cn1cc(S(=O)(=O)Cc2ccc(C)cc2)c2ccccc21`, the figure is -13.4%.
The same measure for `COc1cccc(NS(=O)(=O)c2ccc(-c3coc(C)n3)cc2)c1`: -18.4%; for `COc1cccc(NC(=O)C(C#N)C(=O)C2CC2c2cccc(C)c2)c1` (centres undefined): 31.3% (active).
As for `O=C1CNC(=O)N1CC(O)Cn1c2ccc(Br)cc2c2cc(Br)ccc21` (centres undefined), the figure is 6.98%; as for `COc1cc2[nH]c(=O)n(Cc3ccc(C(=O)N4CCN(c5ccccn5)CC4)cc3)c(=O)c2cc1OC`, 9.66%.
Regarding `CC(=O)C[n+]1cc(-c2ccc(C)cc2)n2c1CCC2`, the inhibition was 5.82%.
Take `Cc1ccc(-c2nc(-c3cccc(-c4ccnn4C)c3)no2)cc1`: the inhibition was 4.68%.
The same measure for `COc1ccc(C2=NC3(CCN(Cc4cccc(F)c4)CC3)NC2=O)cc1`: -23.4%; for `COc1ccc(CCNC(=O)[C@@H](NC(=O)[C@@H]2Cc3c([nH]c4ccccc34)C3c4ccccc4C(=O)N32)C(C)C)cc1` (some centres undefined): -104%.
As to `Cc1cccc(CC(=O)Nc2c(C)nc3ccccn3c2=O)c1`, the inhibition was 7.29%.
As for `Nc1ccc(C(=O)OCC(=O)NC2CCCc3ccccc32)cc1[N+](=O)[O-]` (centres undefined), the figure is 31.6% (active); as for `Cc1ccc(CC(=O)N2CCN(C(=O)c3cc(-c4ccccn4)n[nH]3)CC2)cc1`, 4.03%; as for `COc1cc(C(=O)Nc2ccc(-c3nc4cnccc4o3)cc2)cc(OC)c1OC`, 14.2%.
Consider `Cc1ccc(F)cc1NC(=O)CN(C)Cc1ccc2c(c1)OCO2`, for which the inhibition was -0.987%.
In the case of `COc1cccc(CNC(=O)C2(C)Oc3cccnc3N(C)C2=O)c1` (centres undefined), the inhibition is -5.25%.
As for `O=C(c1ccccc1)c1ccc(NC2CCCc3ccccc32)c([N+](=O)[O-])c1` (centres undefined), the figure is -121%; as for `Cc1cc(C)nc(N(C(=O)C2CC2)c2ccc(OC(F)(F)F)cc2)n1`, -22.9%.
The same measure for `CNc1nc2c(c(=O)n1C)CN(S(=O)(=O)c1ccccc1)CC2`: 11.5%; for `COc1ccc(Cc2noc(C3(c4ccc(Cl)cc4)CCOCC3)n2)cc1`: -0.175%; for `O=c1c2cnc(N3CCOCC3)nc2ccn1CCc1ccccc1`: 12.9%.
The same measure for `CC(=O)c1cccc(NC(=O)c2cccc(-c3nc(-c4ccccc4)no3)c2)c1`: -9.31%; for `Cc1c(Cl)cccc1NC(=O)CCn1cnc2ccccc2c1=O`: 74% (active).
As for `O=C(CSc1ccc2nnc(-c3ccccc3)n2n1)N1CCCc2ccccc21`, the inhibition is 51.5% (active).
Turning to `C/C(=C(\NC(=O)c1ccccc1)C(=O)NCc1ccccc1)c1ccc(C)cc1`, the inhibition was -4.27%.
As for `CN(CCc1ccccc1)c1nccc(N2CCN(C(=O)c3csc(-c4cccnc4)n3)CC2)n1`, the figure is 51.1% (active).
Turning to `CC1(C)Cc2c(c(-c3ccco3)nc3sc4c(SCCCc5ccccc5)ncnc4c23)CO1`, the inhibition is 11.9%.
The same measure for `O=C(NCc1ccccn1)C1CCCN(c2ccc(-c3ccccc3)nn2)C1` (centres undefined): 23.1%; for `O=C(NCCc1ccccc1)c1ccc2c(=O)n(Cc3ccco3)c(=O)n(Cc3cccc([N+](=O)[O-])c3)c2c1`: 66.4% (active).
As for `Cc1ccc(Cn2cc(-c3noc(-c4ccccn4)n3)nn2)cc1`, the figure is 15%.
Take `Cc1nnc(OCC(=O)Nc2ccc(OC(F)(F)F)cc2)c2ccccc12`: the inhibition is 64.8% (active).
As for `O=C(Cn1c(-c2nc(-c3ccc(F)cc3)no2)cccc1=O)N1CCCC1`, the figure is 11.4%; as for `COc1ccc(N2CCN(Cc3cc(=O)oc4cc(O)ccc34)CC2)cc1`, 8.3%.
The same measure for `CC1(C)OC(=O)[C@@]2(C)N[C@]1(C)C[C@@H]2C(=O)Nc1ccc(O)cc1`: -11.1%.
